mHTT CaM bind: disrupts binding of mutant huntingtin to calmodulin | AlphaScreen His-mHTT/GST-CaM binding, luminescence | inhibition, % at 15 µM | 190,000 compounds, 3.6% hits
Pf apPOL block: Pf-apPOL DNA polymerase inhibition | Recombinant Pf-apPOL, molecular beacon fluorescence, 1.5 h | inhibition, % at 10 µM | 210,000 compounds, 0.25% hits | AID 1794808
A number is an active result. Compounds with a hit are over-represented: about 3.6% of the library has one in this group of screens. Cut-off read from the data, not from the text of the source: active = inhibition above about 50%; inactive = the rest.

What do the screens show for `O=C1CSC(c2cn(-c3ccccc3)nc2-c2cccs2)N1Cc1ccccc1` (stereo not drawn)?
mHTT CaM bind: inactive; Pf apPOL block: inactive

What do the screens show for `Cc1ccc([C@H]2C[C@H](O)[C@@H](n3cc(-c4ccc(F)cc4)nn3)CN2C(=O)C2CCCCC2)cc1`?
mHTT CaM bind: 74; Pf apPOL block: inactive

Results for CCN1CCN(C(=O)CN2C(=O)/C(=C/c3ccc(C(F)(F)F)cc3)Sc3ccccc32)CC1 ?
mHTT CaM bind: 68; Pf apPOL block: inactive

How did CC(=O)Nc1cccc(N2CC(C(=O)Nc3ccc(C)cc3C)CC2=O)c1 (stereo not drawn) do in these assays?
mHTT CaM bind: inactive; Pf apPOL block: inactive

How did CC1(C)C2CCC1(CS(=O)(=O)Nc1ccc(F)cc1)C(=O)C2 (stereo not drawn) do in these assays?
mHTT CaM bind: inactive; Pf apPOL block: inactive

Results for Cc1cc(/C=N/NC(N)=S)c(C)n1-c1sc2c(c1C#N)CCCC2 ?
mHTT CaM bind: active

What do the screens show for `C=CCNC(=O)C1Cc2ccccc2N2CCN(c3cc(Cl)ccc3OC)CC12` (stereo not drawn)?
mHTT CaM bind: 55; Pf apPOL block: inactive

What do the screens show for `CCC(C)c1ccccc1OCC(O)CNC(C)(C)C` (stereo not drawn)?
mHTT CaM bind: inactive; Pf apPOL block: inactive

Results for O=c1[nH]c2ccc(Br)cc2c(-c2ccccc2)c1C1=NNC(c2ccco2)C1 (stereo not drawn) ?
mHTT CaM bind: 100; Pf apPOL block: inactive

What do the screens show for `COc1ccc(C2/C=C\CN(S(=O)(=O)c3ccc(-c4ccccc4)cc3)CC(=O)N2Cc2ccc(F)cc2)cc1` (stereo not drawn)?
mHTT CaM bind: inactive; Pf apPOL block: inactive

How did S=c1n(C2c3ccccc3Oc3ccccc32)nc(-c2ccccc2)n1-c1ccccc1 do in these assays?
mHTT CaM bind: inactive

What do the screens show for `CC(=O)Nc1ccccc1/C=C/c1ccc2c(C)ccc(O)c2n1`?
mHTT CaM bind: inactive; Pf apPOL block: inactive

What do the screens show for `CCCS(=O)(=O)C(C#N)=COCC`?
Pf apPOL block: inactive

Results for O=C(NCc1ccc(Cl)cc1)C1CCN(c2nnc(-c3ccccc3)o2)CC1 ?
mHTT CaM bind: inactive; Pf apPOL block: inactive

Results for COc1cc(Cl)c(/C=C2\C(=O)Nc3ccc(Br)cc32)cc1OC ?
mHTT CaM bind: inactive; Pf apPOL block: inactive

Results for N#Cc1ccc(N=Cc2cc(I)cc(I)c2O)cc1 ?
mHTT CaM bind: 53; Pf apPOL block: inactive

How did COc1cc(Cl)c(NC(=O)C2CCN(c3nccc(C)n3)CC2)c(OC)c1 do in these assays?
mHTT CaM bind: inactive; Pf apPOL block: inactive

How did COc1cc(/C=C2\CC/C(=C\c3ccc(O)c(OC)c3)C2=O)ccc1O do in these assays?
mHTT CaM bind: 61; Pf apPOL block: inactive

What do the screens show for `COc1ccc(CCNC2CC(=O)N(c3ccccc3)C2=O)cc1OC` (stereo not drawn)?
mHTT CaM bind: inactive; Pf apPOL block: inactive

How did Clc1cc(-c2ccccc2)nc(-c2ccc(Br)cc2)n1 do in these assays?
mHTT CaM bind: inactive

How did Cc1cc(C)c(C#[N+][O-])c(C)c1 do in these assays?
mHTT CaM bind: inactive

How did COc1cccc2cc(C(=O)Nc3ccc(C)cc3C)c(=O)oc12 do in these assays?
mHTT CaM bind: inactive; Pf apPOL block: inactive

Results for CCCn1ccc2sc(C)c(C(=O)N3CCCC3)c2c1=O ?
mHTT CaM bind: inactive; Pf apPOL block: inactive

Results for OC(C#CC1CC1)c1ccco1 (stereo not drawn) ?
mHTT CaM bind: 100; Pf apPOL block: inactive

Results for O=C(Nc1ccc(F)c(F)c1)c1ccc(N2CC3CC(C2)c2cccc(=O)n2C3)c([N+](=O)[O-])c1 (stereo not drawn) ?
mHTT CaM bind: inactive; Pf apPOL block: inactive

Results for CNC(=O)c1cc(Nc2nnc(-c3ccc(O)cc3)c3ccccc23)ccc1OC ?
mHTT CaM bind: inactive; Pf apPOL block: inactive

What do the screens show for `Cc1ccc(C(c2ccc(C)o2)c2cccc([N+](=O)[O-])c2O)o1`?
mHTT CaM bind: 79; Pf apPOL block: inactive

How did CCC(=O)N1CCc2cn(CC)c3cccc(c23)C1 do in these assays?
mHTT CaM bind: inactive; Pf apPOL block: inactive

Results for O=C(NCc1ccc(F)cc1)C1CCN(c2cncnc2N2CCCC2)CC1 ?
mHTT CaM bind: inactive; Pf apPOL block: inactive

How did Cn1cccc1C1CC(c2ccc(F)cc2)=NN1C(=O)CN1CCCCC1 (stereo not drawn) do in these assays?
mHTT CaM bind: 70.2; Pf apPOL block: inactive

Results for COc1ccccc1CCC(=O)N1CCc2nc3cc(-c4ccccc4)[nH]n3c(=O)c2C1 ?
mHTT CaM bind: inactive; Pf apPOL block: inactive

How did CCN(CC)Cc1c(O)ccc2c(C)c(-c3ccc(OC)cc3OC)c(=O)oc12 do in these assays?
mHTT CaM bind: inactive; Pf apPOL block: inactive

Results for O=c1c(-c2cccc3ccccc23)coc2cc(O)ccc12 ?
mHTT CaM bind: inactive; Pf apPOL block: inactive

Results for CCc1[nH]nc2c1C(c1ccccc1[N+](=O)[O-])C(C#N)=C(N)O2 (stereo not drawn) ?
mHTT CaM bind: inactive; Pf apPOL block: inactive

What do the screens show for `Cc1cc(Cl)c(OCCCN2CCOCC2)c(Br)c1`?
mHTT CaM bind: inactive; Pf apPOL block: inactive

What do the screens show for `O=C(C1CCN(c2nnc(-c3ccccc3)o2)CC1)N1CCC(Cc2ccccc2)CC1`?
mHTT CaM bind: 70; Pf apPOL block: inactive

How did O=S(=O)(c1c(F)cccc1F)N(CCc1ccc(F)cc1)C[C@@H](O)COCc1ccccc1 do in these assays?
mHTT CaM bind: 99; Pf apPOL block: inactive

How did CCOc1ccc2nc(C(=O)N3CCN(C4CCCCC4)CC3)sc2c1 do in these assays?
mHTT CaM bind: inactive; Pf apPOL block: inactive

How did CCOCCCNC(=O)N1CCC2(CC1)c1cccn1-c1ccc(C)cc1N2CC do in these assays?
mHTT CaM bind: 92.9; Pf apPOL block: inactive

Results for Cc1ccccc1Nc1nccc(C2CCCN(C(=O)C3CCC3)C2)n1 (stereo not drawn) ?
mHTT CaM bind: inactive; Pf apPOL block: inactive

What do the screens show for `CC(NC(=O)c1ccccc1F)c1nc2ccccc2[nH]1` (stereo not drawn)?
mHTT CaM bind: inactive; Pf apPOL block: inactive

How did CC1=C(C(=O)Nc2ccccc2)C(c2ccccc2)n2c(s/c(=C\c3ccco3)c2=O)=N1 (stereo not drawn) do in these assays?
mHTT CaM bind: inactive; Pf apPOL block: inactive

Results for COc1ccc(-n2cc(C(=O)N3CCN(c4ccc(F)cc4)CC3)c3ccccc3c2=O)cc1 ?
mHTT CaM bind: 78; Pf apPOL block: inactive

Results for CC1CN(c2ccc([N+](=O)[O-])cc2)CCN1C(=O)c1c(Cl)ccc(F)c1F (stereo not drawn) ?
mHTT CaM bind: inactive; Pf apPOL block: inactive

How did COc1ccccc1CNC(=O)C1c2ccccc2CC(=O)N1Cc1ccccc1 (stereo not drawn) do in these assays?
mHTT CaM bind: 100; Pf apPOL block: inactive

What do the screens show for `Cc1ccc(-c2noc(C3CCN(CC(=O)NCc4ccc(F)cc4)CC3)n2)cc1`?
mHTT CaM bind: inactive; Pf apPOL block: inactive

How did O=C(c1ccccc1)N1CCC(n2nc(-c3ccsc3)ccc2=O)CC1 do in these assays?
mHTT CaM bind: 99; Pf apPOL block: inactive

How did Cc1cc(F)ccc1NC(=O)Cn1cccc1-c1nnc(C2CCC2)o1 do in these assays?
mHTT CaM bind: inactive; Pf apPOL block: inactive

Results for N#Cc1nc(COc2ccccc2Cl)oc1N1CCCCC1 ?
mHTT CaM bind: inactive; Pf apPOL block: inactive

How did CCN1c2cc(C(=O)NCc3cccc(Cl)c3)ccc2C(=O)N2CCCCC21 (stereo not drawn) do in these assays?
mHTT CaM bind: inactive; Pf apPOL block: inactive

Screening data: PubChem BioAssay, University of Kansas High Throughput Screening Laboratory
